Measurements reported in PubChem BioAssay AID1159580 (chemical genetic matrix, 2015).
Where “and” joins values, the source holds several entries; their conditions need not be identical. Equal values may be shown once. Hit rate of the full screen: of about 5,500 compounds, about 2,000 (36%) were called active. Not shown: some 18% with an inconclusive outcome. This is one part of the list. Unmarked numbers belong to inactive results. No stated cut-off is given here; in the data, active means normalized growth mostly below about 0.91 (no sharp cut-off); inconclusive means no clear call, values can overlap the other calls; inactive means mostly above about 0.92.

Assay: chemical genetic growth profiling, strain panel (AID 1159580);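 further: tested at 20 µM; growth read once vehicle control cultures reached saturation at 30 °C; 1 = growth at the plate median or of vehicle wells; lower values mean less growth of the strain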
Details: S. cerevisiae deletion strains, growth OD

CC(C)N(CCC(C(N)=O)(c1ccccc1)c1ccccn1)C(C)C (stereo not drawn)
normalized growth (locus YAL013W, strain DEP1, hits give low values): 0.959 | normalized growth (locus YAL021C, strain ccr4, hits give low values): 0.0708 (active) | normalized growth (locus YAL026C, strain drs2, hits give low values): 0.0629 (active) | normalized growth (locus YAL030W, strain snc1, hits give low values): 0.233 (active) | normalized growth (locus YAL040C, strain CLN3, hits give low values): 0.969 and 1.02 | normalized growth (locus YBL061C, strain skt5, hits give low values): 0.15 (active) | normalized growth (locus YBR009C, strain hhf1, hits give low values): 0.103 (active) | normalized growth (locus YBR021W, strain FUR4, hits give low values): 0.984 | normalized growth (locus YBR023C, strain chs3, hits give low values): 0.171 (active) | normalized growth (locus YBR171W, strain sec66, hits give low values): 0.0831 (active) | normalized growth (locus YBR229C, strain ROT2, hits give low values): 0.998 | normalized growth (locus YBR231C, strain swc5, hits give low values): 0.0926 (active) | normalized growth (locus YBR279W, strain paf1, hits give low values): 0.0794 (active) | normalized growth (locus YCL011C, strain gbp2, hits give low values): 0.062 (active) | normalized growth (locus YCL016C, strain dcc1, hits give low values): 0.251 (active) | normalized growth (locus YCL029C, strain bik1, hits give low values): 0.963 | normalized growth (locus YCL061C, strain MRC1 (second series), hits give low values): 0.993 and 1.01 | normalized growth (locus YCL061C, strain MRC1, hits give low values): 0.0703 (active) | normalized growth (locus YCL069W, strain vba3, hits give low values): 0.0939 (active) | normalized growth (locus YCR088W, strain abp1, hits give low values): 0.0673 (active) | normalized growth (locus YDL005C, strain med2, hits give low values): 0.937 | normalized growth (locus YDL035C, strain GPR1, hits give low values): 1.04 | normalized growth (locus YDL040C, strain nat1, hits give low values): 0.471 (active) | normalized growth (locus YDL074C, strain BRE1, hits give low values): 0.976 | normalized growth (locus YDL101C, strain DUN1, hits give low values): 0.988 | normalized growth (locus YDL185W, strain tfp1, hits give low values): 0.971 | normalized growth (locus YDL192W, strain arf1, hits give low values): 0.995 | normalized growth (locus YDR001C, strain nth1, hits give low values): 0.0635 (active) | normalized growth (locus YDR069C, strain doa4, hits give low values): 0.0647 (active) | normalized growth (locus YDR101C, strain arx1, hits give low values): 0.983 | normalized growth (locus YDR137W, strain rgp1, hits give low values): 0.0968 (active) | normalized growth (locus YDR150W, strain NUM1, hits give low values): 0.989 and 1 and 1.01 | normalized growth (locus YDR159W, strain sac3, hits give low values): 0.388 (active) | normalized growth (locus YDR162C, strain NBP2, hits give low values): 1.01 | normalized growth (locus YDR195W, strain ref2): 0.12 (active) | normalized growth (locus YDR297W, strain sur2, hits give low values): 0.0705 (active) | normalized growth (locus YDR318W, strain mcm21, hits give low values): 0.998 | normalized growth (locus YDR334W, strain swr1, hits give low values): 0.0666 (active) | normalized growth (locus YDR335W, strain msn5, hits give low values): 0.0613 (active) | normalized growth (locus YDR363W, strain ESC2, hits give low values): 0.982 and 0.999 | normalized growth (locus YDR388W, hits give low values): 0.99 | normalized growth (locus YDR392W, strain spt3, hits give low values): 0.112 (active) | normalized growth (locus YDR502C, strain sam2, hits give low values): 0.992 | normalized growth (locus YEL003W, strain gim4, hits give low values): 0.0565 (active) | normalized growth (locus YEL037C, strain rad23, hits give low values): 0.0584 (active) | normalized growth (locus YEL061C, strain CIN8 (second series), hits give low values): 0.0634 (active) | normalized growth (locus YEL061C, strain CIN8, hits give low values): 0.996 | normalized growth (locus YER002W, strain NOP16, hits give low values): 0.995 and 1 | normalized growth (locus YER015W, strain faa2, hits give low values): 0.0627 (active) | normalized growth (locus YER016W, strain bim1, hits give low values): 0.0943 (active) | normalized growth (locus YER110C, hits give low values): 0.977 | normalized growth (locus YER111C, strain swi4, hits give low values): 0.082 (active) | normalized growth (locus YER155C, strain BEM2 (second series), hits give low values): 0.1 (active) | normalized growth (locus YER155C, strain BEM2, hits give low values): 0.989 | normalized growth (locus YER167W, strain BCK2, hits give low values): 0.986 | normalized growth (locus YFR010W, strain ubp6, hits give low values): 0.0698 (active) | normalized growth (locus YGL078C, strain dbp3, hits give low values): 0.99 | normalized growth (locus YGL086W, strain mad1, hits give low values): 1 | normalized growth (locus YGL167C, strain pmr1, hits give low values): 0.563 (active) | normalized growth (locus YGL173C, strain kem1, hits give low values): 0.114 (active) | normalized growth (locus YGL227W, strain vid30, hits give low values): 0.0631 (active) | normalized growth (locus YGL240W, strain doc1, hits give low values): 0.129 (active) | normalized growth (locus YGL248W, strain PDE1, hits give low values): 0.98 | normalized growth (locus YGL253W, strain hxk2, hits give low values): 0.0581 (active) | normalized growth (locus YGR078C, strain PAC10, hits give low values): 0.99 and 1.04 | normalized growth (locus YGR135W, strain pre9, hits give low values): 0.952 | normalized growth (locus YGR252W, strain gcn5, hits give low values): 0.997 | normalized growth (locus YHR013C, strain ard1, hits give low values): 0.114 (active) | normalized growth (locus YHR027C, strain rpn1, hits give low values): 0.0639 (active) | normalized growth (locus YHR030C, strain SLT2, hits give low values): 0.997 and 1 | normalized growth (locus YHR079C, strain IRE1 (second series), hits give low values): 0.995 | normalized growth (locus YHR079C, strain IRE1, hits give low values): 0.968 | normalized growth (locus YHR094C, strain hxt1, hits give low values): 0.976 | normalized growth (locus YHR129C, strain ARP1, hits give low values): 0.999 | normalized growth (locus YHR142W, strain chs7, hits give low values): 0.0788 (active) | normalized growth (locus YHR200W, strain rpn10, hits give low values): 0.999 | normalized growth (locus YIL066C, strain RNR3, hits give low values): 0.992 | normalized growth (locus YIL073C, strain SPO22, hits give low values): 0.912 | normalized growth (locus YIL125W, strain kgd1, hits give low values): 1 | normalized growth (locus YIR030C, strain dcg1, hits give low values): 0.973 | normalized growth (locus YJL092W, strain hpr5, hits give low values): 0.0644 (active) | normalized growth (locus YJL095W, strain BCK1 (second series), hits give low values): 0.17 (active) | normalized growth (locus YJL095W, strain BCK1, hits give low values): 0.966 and 1.01 | normalized growth (locus YJL115W, strain asf1, hits give low values): 0.0925 (active) | normalized growth (locus YJL129C, strain trk1, hits give low values): 0.0869 (active) | normalized growth (locus YJL134W, strain LCB3, hits give low values): 0.998 | normalized growth (locus YJL154C, strain vps35, hits give low values): 0.0659 (active) | normalized growth (locus YJL164C, strain tpk1, hits give low values): 0.13 (active) | normalized growth (locus YJL166W, strain qcr8, hits give low values): 0.0729 (active) | normalized growth (locus YJL168C, strain set2, hits give low values): 0.996 | normalized growth (locus YJL187C, strain SWE1 (second series), hits give low values): 0.977 | normalized growth (locus YJL187C, strain SWE1, hits give low values): 0.468 (active) | normalized growth (locus YJR043C, strain POL32, hits give low values): 1.05
